The target in assay [1] is ATP-dependent 6-phosphofructokinase (Trypanosoma brucei brucei) (UniProt O15648). Nature of the assay: qHTS Assay to Find Inhibitors of T. brucei phosphofructokinase: hit validation (AID 492961).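 Also: luminescence reports ADP formed as PFK phosphorylates fructose-6-phosphate with ATP; series mostly up to about 51 µM; % is scaled to controls: 0 for no effect and ±100 for the full control effect.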 The method, boiled down: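 ADP-Glo luminescence read-out of ADP formed by 1.25 nM PFK from 0.1 mM ATP and 0.5 mM F6P (TEA pH 8.0, 45 min, RT). Compounds titrated; activity normalized to no-enzyme and full-enzyme controls.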
Chain of ATP-dependent 6-phosphofructokinase (Trypanosoma brucei brucei) (O15648 whole entry, looked up): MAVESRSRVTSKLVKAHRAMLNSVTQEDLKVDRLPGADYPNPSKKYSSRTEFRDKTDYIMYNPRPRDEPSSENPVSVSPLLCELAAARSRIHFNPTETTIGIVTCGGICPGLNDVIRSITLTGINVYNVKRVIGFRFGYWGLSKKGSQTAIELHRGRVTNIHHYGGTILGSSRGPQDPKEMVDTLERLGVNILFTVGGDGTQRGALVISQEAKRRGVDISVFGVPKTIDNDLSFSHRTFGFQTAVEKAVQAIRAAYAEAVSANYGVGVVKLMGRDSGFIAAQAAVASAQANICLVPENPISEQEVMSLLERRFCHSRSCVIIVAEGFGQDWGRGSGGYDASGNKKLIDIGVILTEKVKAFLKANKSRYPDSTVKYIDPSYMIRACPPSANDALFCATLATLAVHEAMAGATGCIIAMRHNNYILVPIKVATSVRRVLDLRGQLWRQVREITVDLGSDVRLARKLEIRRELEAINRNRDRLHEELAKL
In general terms: In qHTS, concentration-response curves come from the screen itself.

Assay [2] in a line: Validation screen for small molecules that induce genotoxicity in human embryonic kidney (HEK293T) cells expressing luciferase-tagged ELG1 (AID 493106). Also: 0% is about no effect. Summed up: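 Cells were dispensed at 2,000 per well, then 23 nL compound or DMSO was pinned in. After 16 hr at 37 °C and 5% CO2, ONE-Glo reagent was added. Luciferase activity was measured following 30 min at room temperature.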

Assay [3] addresses ATPase family AAA domain-containing protein 5 (Homo sapiens) (UniProt Q96QE3). Kind of assay: Validation screen for small molecules that inhibit ELG1-dependent DNA repair in human embryonic kidney (HEK293T) cells expressing luciferase-tagged ELG1 (AID 493107). Also: nearly all actives have a fitted effect of over 70% in size. Also: potency is read from the fitted curve at half-maximal effect. The method, boiled down: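 Cells are dispensed in 1536-well format, then 5-fluorouridine and compound are pinned in. After a 16 hr incubation at 37 °C and 5% CO2, ONE-Glo is added and luciferase measured on a CCD imager.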

Assay [4] is described as follows: Nrf2 qHTS screen for inhibitors: Validation (AID 493153; active = well fitted inhibition curve with a large enough effect in the main read-out, with a control signal flat, not every such curve was filed as active). The conditions noted are these: Potency: luciferase luminescence; viability change: measured here: cytotoxicity max response. Summed up: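 A549 ARE_Fluc, 5% FBS OPTI-MEM; cpd titration, 18-24 h, 37°C/5% CO2. Read 1: CellTiter-Fluor (Ex 405/Em 525), cytotox. Read 2: luciferase lum, Nrf2 activity.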
Assay [5] can be described thus: qHTS for Inhibitors of Cell Surface uPA Generation: Validation Assay (AID 493164).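 Also: RAW 264.7 macrophage cells exposed to compound for 18 h; 0% is about no effect.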 Summed up:
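ATP-Lite luminescence read-out: ATP remains high when uPA activity-dependent LF translocation into the cytoplasm is blocked. RAW 264.7 cells, 18 h compound exposure at 37 C; 7-point titration, 2.45 nM to 38.3 uM final.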

For assay [6], the target named is Galactokinase (Homo sapiens) (UniProt P51570). Kind of assay: qHTS Validation Assay for Inhibitors of Human Galactokinase (GALK) (AID 493189). Also: 0% is about no effect. Summed up:
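GALK (5 nM) with 35 uM ATP and 100 uM galactose in HEPES pH 8.0 with MgCl2, NaCl, DTT and BSA. Reaction ran 1 h at room temperature. Residual ATP read by Kinase-Glo Plus luminescence.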

The nature of assay [7]: Validation screen for small molecules that induce DNA re-replication in SW480 colon adenocarcinoma cells (AID 504364). Also: 0% is about no effect. Summed up: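 Image-based qHTS: compounds were incubated with SW480 cells for 48 hr, nuclei stained with Hoechst, and per-nucleus fluorescence intensity scanned to flag cells with excess DNA content.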
Assay [8] concerns the target Peptidyl-prolyl cis-trans isomerase NIMA-interacting 1 (Homo sapiens) (UniProt Q13526). Nature of the assay: qHTS Validation Assay to Find Inhibitors of Pin1 (AID 504536; active = well fitted inhibition curve with a large enough effect in the polarisation, with a control signal flat, not every such curve was filed as active; the % refers to the polarisation;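 also: 0% = full Pin1 enzyme wells and -100% = no-enzyme wells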). The method, boiled down: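 Fluorescence polarization competition: compounds (titration) displace HiFluor-488-labeled Pin1-1b peptide from Pin1 (0.3 uM final) in pH 7.5 HEPES buffer with DTT, 10 min at room temperature; %Activity normalized to no-enzyme wells, curves fitted.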

For assay [9], the target named is phosphoglycerate mutase (Leishmania major) (UniProt Q4Q090). Kind of assay: qHTS Validation Assay to Find Inhibitors of Phosphoglycerate Mutase (AID 504548). Also: series mostly up to about 58 µM; % is scaled to controls: 0 for no effect and ±100 for the full control effect. Summed up: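 Lm PGAM 1.25nM final; 100 mM TEA pH 7.6, 5 mM MgCl2, 0.01% Tween-20; 45 min RT; Kinase-GloPlus, 10 min; end-point luminescence. Enzyme-free wells as negative controls.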
In assay [10] the target is Ubiquitin carboxyl-terminal hydrolase 1 (Homo sapiens) (UniProt O94782). Kind of assay: Inhibitors of USP1/UAF1: Pilot qHTS (AID 504865).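 Also: rhodamine fluorescence freed from ubiquitin-rhodamine substrate followed over time; top concentration of the series differs between compounds; % is scaled to controls: 0 for no effect and ±100 for the full control effect; nearly all actives have a fitted effect of over 35% in size.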 The method, boiled down: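 USP1/UAF1 complex at 1 nM preincubated 15 min at room temperature with compound, then Ub-Rho substrate added at 150 nM final. Fluorescence (480/540 nm) read kinetically in 50 mM HEPES pH 7.8, 0.5 mM EDTA, 1 mM TCEP, 0.1 mg/ml BSA, 0.01% Tween-20.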
Chain of Ubiquitin carboxyl-terminal hydrolase 1 (Homo sapiens) (O94782 whole entry, looked up): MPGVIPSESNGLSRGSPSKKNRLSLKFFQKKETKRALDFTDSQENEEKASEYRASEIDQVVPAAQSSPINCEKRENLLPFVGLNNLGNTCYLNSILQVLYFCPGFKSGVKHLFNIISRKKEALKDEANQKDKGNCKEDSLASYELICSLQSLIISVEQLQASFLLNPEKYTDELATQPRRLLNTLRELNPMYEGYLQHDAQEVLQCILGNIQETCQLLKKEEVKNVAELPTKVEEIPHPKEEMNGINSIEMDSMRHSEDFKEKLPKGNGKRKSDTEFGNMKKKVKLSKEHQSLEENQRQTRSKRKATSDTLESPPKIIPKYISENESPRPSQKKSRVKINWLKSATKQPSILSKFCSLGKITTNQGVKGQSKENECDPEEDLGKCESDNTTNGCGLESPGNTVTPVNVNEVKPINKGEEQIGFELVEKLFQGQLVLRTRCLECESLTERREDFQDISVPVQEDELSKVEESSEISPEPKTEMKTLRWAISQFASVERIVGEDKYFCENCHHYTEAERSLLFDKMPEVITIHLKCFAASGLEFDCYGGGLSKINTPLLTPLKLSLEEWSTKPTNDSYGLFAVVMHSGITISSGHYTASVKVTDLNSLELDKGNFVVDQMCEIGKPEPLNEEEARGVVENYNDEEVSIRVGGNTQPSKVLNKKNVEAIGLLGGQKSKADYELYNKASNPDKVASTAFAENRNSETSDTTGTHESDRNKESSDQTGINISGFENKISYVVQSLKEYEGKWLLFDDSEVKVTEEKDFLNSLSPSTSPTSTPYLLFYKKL

Assay [11] can be described thus: qHTS for Inhibitors of ATXN expression: Validation of Cytotoxic Assay (AID 588349). Also: potency is read from the fitted curve at half-maximal effect. The method, boiled down: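 Titrated compounds are added to cultured HEK293 cells, which are then held at 37 degrees C for 72 hr; loss of intracellular ATP, measured with CellTiter Glo, indicates toxicity.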
Assay [12] is described as follows: qHTS for Inhibitors of ATXN expression: Validation (AID 588378). Also: nearly all actives have a fitted effect of over 75% in size. Also: potency is read from the fitted curve at half-maximal effect. Summed up:
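HEK293 cells carrying ATXN2-firefly luciferase reporter, treated with compound 24 h at 37 °C. Viability read first by CellTiter-Fluor (405/525 nm), then reporter expression by Bright-Glo luminescence; controls were a known ATXN2 expression inhibitor and a luciferase inhibitor.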

Assay [13] concerns the target DNA dC->dU-editing enzyme APOBEC-3G (Homo sapiens) (UniProt Q9HC16). Kind of assay: qHTS for inhibitors of Vif-A3G interactions: Validation (AID 588379). Also: 0% is about no effect. Summed up: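 Yellow fluorescence (Ex 488, Em 500-530) of Vif-coexpressing HeLa A3G-eYFP cells, scanned by Acumen cytometer, reports blocked A3G degradation. Cells plated at 700/well overnight at 37 deg C before compound addition, then a further overnight compound incubation at 37 deg C.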

The target of assay [14] is Phosphoglycerate kinase, glycosomal (Trypanosoma brucei brucei) (UniProt P07378). Kind of assay: qHTS Validation Assay to Find Inhibitors of Phosphoglycerate Kinase (AID 504547).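 Also: control wells lack PGK and mark full inhibition.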 Summed up:
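Luminescence end-point (Kinase-Glo Plus, 10 min) after a 60 min room-temperature coupled reaction. GAPDH at 100nM final supplies 1,3-BPG to PGK. Buffer: 100mM TEA pH 7.6, 5mM MgCl2, 0.01% Tween-20. Wells lacking PGK served as controls.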

The target of assay [15] is Thyrotropin-releasing hormone receptor (Homo sapiens) (UniProt P34981). Nature of the assay: qHTS for Small Molecule Agonists and Allosteric Enhancers of Human TRH Receptor: Validation Screen for Agonists (AID 493127;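 active = calcium activation more than 3 SD above the typical response in the agonist read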;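 also: intracellular calcium rise by fluo-8 fluorescence before TRH EC20 addition; 0% is about no effect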). The conditions noted are these: TRH receptor agonist cell assay; at 2 µM; stronger effect = higher value. Summed up: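 Compounds are added by online pintool to dye-loaded TRHR cells while fluorescence is recorded every second. A rise in calcium signal during the agonist read marks activation; a later 10 nM TRH addition (EC20) serves the separate enhancer mode.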
Chain of Thyrotropin-releasing hormone receptor (Homo sapiens) (P34981 whole entry, looked up): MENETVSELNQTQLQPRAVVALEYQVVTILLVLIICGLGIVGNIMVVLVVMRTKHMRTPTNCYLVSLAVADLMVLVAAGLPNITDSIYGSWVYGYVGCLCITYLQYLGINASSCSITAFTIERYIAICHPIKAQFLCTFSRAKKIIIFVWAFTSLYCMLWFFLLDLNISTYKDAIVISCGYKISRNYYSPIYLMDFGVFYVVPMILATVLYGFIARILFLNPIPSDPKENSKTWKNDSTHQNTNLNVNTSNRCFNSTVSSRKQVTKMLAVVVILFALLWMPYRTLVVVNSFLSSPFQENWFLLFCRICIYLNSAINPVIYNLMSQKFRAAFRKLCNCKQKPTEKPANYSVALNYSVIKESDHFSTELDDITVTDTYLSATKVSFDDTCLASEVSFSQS

Molecules are shown by their SMILES. Results filed as inconclusive are left out. Active and inactive are the calls of the source. Unless noted, calls follow the shape of the dose curve; as a rule, active = well fitted curve in the direction sought with a large enough effect; inconclusive = small, poorly fitted or top-dose-only effect, or another doubt; inactive = no such curve, though single readings can be large; an effect the other way counts as inactive or inconclusive.

Chain of Phosphoglycerate kinase, glycosomal (Trypanosoma brucei brucei) (P07378 whole entry, looked up): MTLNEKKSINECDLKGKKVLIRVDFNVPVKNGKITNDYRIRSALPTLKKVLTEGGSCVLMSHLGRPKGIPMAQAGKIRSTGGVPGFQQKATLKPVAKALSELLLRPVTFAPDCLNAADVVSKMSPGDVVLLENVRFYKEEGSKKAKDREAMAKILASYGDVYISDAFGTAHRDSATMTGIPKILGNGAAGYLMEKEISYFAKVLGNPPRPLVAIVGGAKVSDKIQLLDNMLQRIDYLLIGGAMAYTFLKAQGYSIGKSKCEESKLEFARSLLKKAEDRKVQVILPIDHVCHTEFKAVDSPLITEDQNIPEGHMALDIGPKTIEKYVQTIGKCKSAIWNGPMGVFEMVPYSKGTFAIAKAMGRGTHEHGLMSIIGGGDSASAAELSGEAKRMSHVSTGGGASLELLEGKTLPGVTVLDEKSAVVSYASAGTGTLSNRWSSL
Chain of Galactokinase (Homo sapiens) (P51570 whole entry, looked up): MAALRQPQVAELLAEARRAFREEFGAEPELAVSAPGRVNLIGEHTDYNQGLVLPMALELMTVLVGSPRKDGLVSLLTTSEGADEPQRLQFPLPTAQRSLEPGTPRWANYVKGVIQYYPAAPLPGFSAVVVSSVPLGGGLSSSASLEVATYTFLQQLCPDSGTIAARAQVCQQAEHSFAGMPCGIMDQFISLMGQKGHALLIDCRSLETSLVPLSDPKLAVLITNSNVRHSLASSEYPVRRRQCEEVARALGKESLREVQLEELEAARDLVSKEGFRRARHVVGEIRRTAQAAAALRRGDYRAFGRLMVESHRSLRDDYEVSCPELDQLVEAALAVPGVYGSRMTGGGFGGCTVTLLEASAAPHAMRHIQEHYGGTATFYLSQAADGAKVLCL
Chain of DNA dC->dU-editing enzyme APOBEC-3G (Homo sapiens) (Q9HC16 whole entry, looked up): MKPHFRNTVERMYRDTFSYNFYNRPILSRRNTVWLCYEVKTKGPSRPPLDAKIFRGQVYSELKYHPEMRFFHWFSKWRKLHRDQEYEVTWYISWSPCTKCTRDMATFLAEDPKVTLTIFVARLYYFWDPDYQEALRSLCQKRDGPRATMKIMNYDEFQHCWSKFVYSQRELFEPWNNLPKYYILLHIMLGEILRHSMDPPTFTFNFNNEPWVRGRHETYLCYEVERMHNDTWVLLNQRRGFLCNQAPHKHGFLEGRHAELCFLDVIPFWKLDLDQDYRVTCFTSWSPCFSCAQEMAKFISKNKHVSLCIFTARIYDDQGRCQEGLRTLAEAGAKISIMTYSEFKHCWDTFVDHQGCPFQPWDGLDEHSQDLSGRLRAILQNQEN
Chain of Peptidyl-prolyl cis-trans isomerase NIMA-interacting 1 (Homo sapiens) (Q13526 whole entry, looked up): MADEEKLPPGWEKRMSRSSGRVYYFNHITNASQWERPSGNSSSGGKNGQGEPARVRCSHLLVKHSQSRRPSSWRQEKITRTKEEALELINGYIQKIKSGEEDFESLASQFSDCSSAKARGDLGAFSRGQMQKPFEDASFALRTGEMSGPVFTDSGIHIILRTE
Chain of ATPase family AAA domain-containing protein 5 (Homo sapiens) (Q96QE3 whole entry, looked up, the tested form may be a part): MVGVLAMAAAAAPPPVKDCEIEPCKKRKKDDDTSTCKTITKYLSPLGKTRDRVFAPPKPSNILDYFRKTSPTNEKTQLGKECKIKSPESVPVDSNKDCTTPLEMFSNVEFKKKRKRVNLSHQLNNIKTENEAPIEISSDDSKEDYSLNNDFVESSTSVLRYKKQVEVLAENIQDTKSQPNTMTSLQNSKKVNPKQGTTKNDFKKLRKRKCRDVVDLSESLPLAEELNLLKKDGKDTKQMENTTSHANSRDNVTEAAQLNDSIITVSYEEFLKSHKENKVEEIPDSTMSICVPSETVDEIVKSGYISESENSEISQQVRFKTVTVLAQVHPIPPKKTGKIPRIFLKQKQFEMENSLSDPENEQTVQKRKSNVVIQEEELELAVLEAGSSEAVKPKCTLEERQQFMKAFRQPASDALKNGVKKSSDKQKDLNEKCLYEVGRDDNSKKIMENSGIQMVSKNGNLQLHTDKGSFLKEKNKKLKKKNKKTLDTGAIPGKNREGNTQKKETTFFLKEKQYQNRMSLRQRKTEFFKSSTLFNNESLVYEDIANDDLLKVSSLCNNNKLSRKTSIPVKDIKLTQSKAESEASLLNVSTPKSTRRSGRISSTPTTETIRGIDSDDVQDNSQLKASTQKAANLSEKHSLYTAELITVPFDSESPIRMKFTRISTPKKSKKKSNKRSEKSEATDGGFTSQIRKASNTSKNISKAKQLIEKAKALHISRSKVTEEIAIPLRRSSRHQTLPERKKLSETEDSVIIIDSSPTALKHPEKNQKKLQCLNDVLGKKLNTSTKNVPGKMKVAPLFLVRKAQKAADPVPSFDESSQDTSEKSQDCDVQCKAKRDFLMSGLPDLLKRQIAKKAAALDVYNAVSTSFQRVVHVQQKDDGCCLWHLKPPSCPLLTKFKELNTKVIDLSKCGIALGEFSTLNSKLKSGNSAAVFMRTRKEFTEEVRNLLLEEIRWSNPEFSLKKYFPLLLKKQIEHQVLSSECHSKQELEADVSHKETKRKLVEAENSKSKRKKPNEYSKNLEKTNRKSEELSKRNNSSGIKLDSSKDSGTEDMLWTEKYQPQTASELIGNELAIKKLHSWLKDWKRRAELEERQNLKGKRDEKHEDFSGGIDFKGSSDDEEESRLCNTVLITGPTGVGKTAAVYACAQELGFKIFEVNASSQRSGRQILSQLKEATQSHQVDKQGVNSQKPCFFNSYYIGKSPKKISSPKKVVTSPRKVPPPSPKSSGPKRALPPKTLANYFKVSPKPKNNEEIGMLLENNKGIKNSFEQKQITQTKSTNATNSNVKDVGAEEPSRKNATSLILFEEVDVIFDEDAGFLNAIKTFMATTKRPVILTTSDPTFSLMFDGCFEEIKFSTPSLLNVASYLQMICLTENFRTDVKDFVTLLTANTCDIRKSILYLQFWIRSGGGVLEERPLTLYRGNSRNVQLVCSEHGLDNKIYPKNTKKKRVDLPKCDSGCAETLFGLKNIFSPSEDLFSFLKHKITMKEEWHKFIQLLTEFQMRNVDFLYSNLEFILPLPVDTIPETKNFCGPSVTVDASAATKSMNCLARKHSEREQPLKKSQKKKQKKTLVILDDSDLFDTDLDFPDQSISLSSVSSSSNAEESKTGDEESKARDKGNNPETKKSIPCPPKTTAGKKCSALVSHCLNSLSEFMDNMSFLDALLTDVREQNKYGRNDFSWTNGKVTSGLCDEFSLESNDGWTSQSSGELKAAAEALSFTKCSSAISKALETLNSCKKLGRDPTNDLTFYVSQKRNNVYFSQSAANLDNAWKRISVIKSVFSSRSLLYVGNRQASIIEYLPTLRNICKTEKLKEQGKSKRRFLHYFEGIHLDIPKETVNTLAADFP

Take `CN(C)CC[C@@H](c1ccc(Br)cc1)c1ccccn1`: the call in assay [1], in assay [5], in assay [6], in [7], in assay [8] and in assay [9] was inactive. Further, the Potency entry in assay [2], in assay [3], in assay [4], in assay [10] and in assay [11] was “inactive” each time. Besides, in [4], the viability change amounted to 1.19%.
Take `CCn1nc(C(=O)O)c(=O)c2cc3c(cc21)OCO3`: the result in [1], in assay [5], in assay [6], in [7], in assay [8] and in assay [9] was inactive. The outcome in assay [13] was inactive. Also, the Potency result in assay [2], in assay [3], in assay [4], in assay [10], in [11] and in assay [12] was “inactive” each time. The viability change in assay [4] was -1.17%.
For the molecule `CN(C)CCOC(=O)COc1ccc(Cl)cc1`, the outcome in [1], in assay [5], in [6], in assay [7], in [8] and in assay [9] was inactive. Also, the Potency result in [2], in assay [3], in [4], in assay [10] and in [11] was “inactive” each time. Besides, the viability change in assay [4] is 9.38%.
For the molecule `CCN(CC)CCOCCOC(=O)C1(c2ccccc2)CCCC1`, the call in assay [1], in [5], in [6], in [7], in [8] and in assay [9] was inactive. In addition, in assay [13], the molecule was called inactive. For the same molecule, the Potency entry in [2], in assay [3], in [4] and in [10] was “inactive” throughout. The viability change in [4] came to 0.933%.
As to `O=C(CCNNC(=O)c1ccncc1)NCc1ccccc1`, the outcome in assay [1], in [5], in [6], in assay [7], in [8] and in assay [14] was inactive. In assay [9], the result was inactive. The Potency entry in assay [2], in [3], in assay [4], in assay [10] and in assay [11] was “inactive” throughout. Also, the viability change in [4] was -3.76%.
Regarding `CCCOc1ccccc1-c1nc2n[nH]nc2c(=O)[nH]1`, the molecule was called inactive in assay [1], in assay [5], in assay [6], in assay [7], in [14] and in assay [9]. For the same molecule, the outcome in assay [13] was inactive. In addition, the Potency result in assay [2], in [3], in assay [4], in assay [10], in [11] and in assay [12] was “inactive” in each case. In addition, the viability change in [4] is -11.3%.
As for `COCC(=O)O[C@]1(CCN(C)CCCc2nc3ccccc3[nH]2)CCc2cc(F)ccc2[C@@H]1C(C)C`, the molecule was called inactive in [1], in assay [6], in [7], in assay [8], in [14] and in [9]. In addition, the Potency result in assay [2] and in [10] was “inactive” in each case. Moreover, the values for the Potency in assay [3], in [11] and in assay [12] were 18.3 µM (active), 28.2 µM (active) and 15.8 µM (active), respectively. Besides, the activation in assay [15] was 7.31% (inactive).
For the molecule `FC(F)(F)c1ccccc1-n1ccnc1`, the result in assay [1], in [6], in assay [7], in assay [8], in assay [14] and in assay [9] was inactive. In addition, the call in assay [13] was inactive. The Potency result in assay [2], in [3], in assay [4], in assay [10] and in assay [12] was “inactive” each time. Further, in assay [15], the activation was -2.62% (inactive). Besides, in assay [4], the viability change came to 12.3%.
For `Cc1ccc(Cl)c(Nc2ccccc2C(=O)O)c1Cl`, the call in assay [1], in assay [6], in assay [7], in assay [14] and in assay [9] was inactive. Besides, the Potency result in [2], in assay [3], in assay [10], in assay [11] and in assay [12] was “inactive” throughout. Moreover, in [15], the activation was 0% (inactive).

For the origin of these results see PubChem BioAssay (NCATS).
